Measurements: PubChem BioAssay

Assay: probe aLefty2 binding to arrayed compounds – biochemical, biotinylated probe, 635/667 nm fluorescence, primary screen (AID 1094);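 note: score merges spot fluorescence near 667 nm with spot signal-to-noise ratio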
Conditions: small-molecule microarray, higher = more signal

Which composite z-score does the source give for `COc1cc2c(cc1OC)CN(C(=O)[C@@H]1[C@H]3C(=O)O[C@H](c4ccccc4)[C@H](c4ccccc4)N3[C@H](c3ccc(OCCO)cc3)[C@@]13C(=O)Nc1ccc(C#CC4(O)CCCCCC4)cc13)CC2` here?
Its composite z-score is -0.438.

For `C=C(/C(=C/C[C@H](OC(C)=O)c1cccc(OCCO)c1)c1cnc2ccccc2c1)C(C)C`, which composite z-score is on record?
The composite z-score was -0.0888.

With `OCCCC1=CC(c2ccc(CN3CCCC3)cc2)N(Cc2sc3ccccc3c2Cl)CC1` (configuration not stated) as the compound, how does the composite z-score read?
The composite z-score was 0.0998.

Which composite z-score does the source give for `CCOC(=O)C[C@H]1[C@H](OC(=O)c2ccccc2-c2ccccc2)[C@@H](NC(=O)C2CCCCC2)c2cc(OCCCO)ccc2N1C(=O)Cc1ccc(OC)cc1` here?
The composite z-score was -0.132.

With `CN1C(=O)C2C=CC(C(O)c3cccc4ccccc34)N(N3CCCCC3)C2C1=O` (configuration not stated) as the compound, how does the composite z-score read?
The composite z-score was 0.101.

With `CC1=C([C@H](O)CCc2ccccc2)[C@H](CO)[C@@H]2C(=O)N(C)C(=O)[C@@H]2C1` as the compound, how does the composite z-score read?
The composite z-score was -0.152.

For `O=C1O[C@@H](c2ccccc2)[C@@H](c2ccccc2)N2[C@@H](c3ccc(OCCO)cc3)[C@]3(C(=O)Nc4ccccc43)[C@@H](C(=O)O)[C@H]12`, which composite z-score is on record?
Its composite z-score is 0.176.

For `C=C(/C(=C/C[C@@H](OC(C)=O)c1cccc(OCCO)c1)c1cc(C(=O)OC)ccc1OC)C(C)C`, which composite z-score is on record?
The composite z-score was 0.0347.

For `CCOC(=O)C[C@H]1[C@H](OC(=O)c2cc3ccccc3oc2=O)[C@@H](NC(=O)c2ccc(-c3ccccc3)cc2)c2cc(OCCCO)ccc2N1C(=O)c1ccc2ccccc2n1`, which composite z-score is on record?
The composite z-score was -0.084.

For `CC[C@H]1C2=C3C(CC[C@H]4C(OCc5ccc(F)cc5C(F)(F)F)OC[C@](C)([C@@H]34)N(C(=O)OC(C)(C)C)C2)C(COC)C1COC` (some centres not stated), which composite z-score is on record?
Its composite z-score is 0.0392.

For `C=CCOC(=O)[C@H]1[C@@H]2C(=O)O[C@@H](c3ccccc3)[C@@H](c3ccccc3)N2[C@@H](c2ccc(OCCOC(=O)[C@H]3C[C@H]4C(=O)N[C@@H](CCCCNC(C)=O)C(=O)N4[C@H]3c3ccc(O)cc3)cc2)[C@]12C(=O)Nc1ccccc12`, which composite z-score is on record?
Its composite z-score is 0.0557.

With `[N-]=[N+]=Nc1ccccc1[C@@H]1OC(c2ccc(OCCCO)cc2)=N[C@]1(Cc1ccccc1)C(=O)NCC(O)CO` (some centres not stated) as the compound, how does the composite z-score read?
Its composite z-score is 0.589.

For `COc1ccc(C(O)C2C=CC3C(=O)N(c4ccccc4)C(=O)C3N2Nc2ccc([N+](=O)[O-])cc2)cc1` (configuration not stated), which composite z-score is on record?
Its composite z-score is 0.432.

With `O=C1OCC=C[C@H]2OC34C=CCN(Cn5nnc6ccccc65)C(=O)[C@H]3N(CCCO)C(=O)[C@@H]4[C@@H]12` (some centres not stated) as the compound, how does the composite z-score read?
Its composite z-score is -0.217.

With `CCC[C@@H]1C[C@@]1(CCC)[C@@H](NC(=O)OCc1ccccc1)c1ccc(-c2ccccc2)cc1` as the compound, how does the composite z-score read?
The composite z-score was 0.239.

For `CC(C)(C)OC(=O)CC[C@@]1(C(=O)NCc2ccccc2)N=C(c2ccc(OCCCO)cc2)O[C@@H]1c1ccccc1N=[N+]=[N-]`, which composite z-score is on record?
Its composite z-score is 0.372.

Which composite z-score does the source give for `COCCCNC(=O)[C@]1(CCS(=O)(=O)c2ccccc2)N=C(c2ccc(OCCCO)cc2)O[C@@H]1c1ccccc1CN=[N+]=[N-]` here?
The composite z-score was 0.417.

Which composite z-score does the source give for `C=C(COC)/C(=C/C[C@H](OC(=O)c1ccncc1)c1ccccc1OCCO)c1cnc2ccccc2c1` here?
Its composite z-score is -0.345.

Which composite z-score does the source give for `O=C(NCC(F)(F)F)[C@@H]1c2ccccc2C(=O)N(Cc2cc(F)cc(C(F)(F)F)c2)[C@H]1c1ccc(CO)cc1` here?
Its composite z-score is -0.0998.

Which composite z-score does the source give for `Cc1ccccc1C(O)C1C=CC2C(=O)N(C)C(=O)C2N1N(c1ccccc1)c1ccccc1` (configuration not stated) here?
The composite z-score was 0.756.

Which composite z-score does the source give for `COCCOC(=O)N1C(=O)[C@@]2(c3cc(C#CC4=CCCCC4)ccc31)[C@H](C(N)=O)[C@H]1C(=O)O[C@H](c3ccccc3)[C@H](c3ccccc3)N1[C@@H]2c1ccccc1OCCO` here?
The composite z-score was -0.0028.

With `C[N+](C)(C)CCCCCCNC(=O)[C@H]1C[C@H]2C(=O)NCC(=O)N2[C@H]1c1ccc(O)cc1` as the compound, how does the composite z-score read?
The composite z-score was -0.413.

For `O=C1OCC=C[C@H]2OC34C=CCN(Cc5ccccc5)C(=O)[C@H]3N(CCCCCCO)C(=O)[C@@H]4[C@@H]12` (some centres not stated), which composite z-score is on record?
The composite z-score was 0.0124.

Which composite z-score does the source give for `COc1ccc(-c2nc(-c3ccccc3)c3c(c2C)CO[Si]3(C(C)C)C(C)C)cn1` here?
The composite z-score was -0.162.

For `COCCOC(=O)N1C(=O)[C@@]2(c3cc(C#CC4(O)CCCCCC4)ccc31)[C@H](c1ccc(O)cc1)N1[C@H](c3ccccc3)[C@H](c3ccccc3)OC(=O)[C@H]1[C@@H]2C(=O)NC[C@H](O)c1ccccc1`, which composite z-score is on record?
The composite z-score was 0.332.

For `[N-]=[N+]=NCc1ccccc1C[C@@]1(C(=O)NCc2ccccc2)N=C(c2ccc(OCCCO)cc2)O[C@@H]1c1ccccc1N=[N+]=[N-]`, which composite z-score is on record?
The composite z-score was 0.198.

Which composite z-score does the source give for `[N-]=[N+]=NCc1ccccc1C[C@@]1(C(=O)N2CCOCC2)N=C(c2ccc(OCCCO)cc2)O[C@@H]1c1ccccc1` here?
Its composite z-score is 0.349.
